# From PubChem BioAssay (NCATS)
# Inconclusive results are not listed. Activity calls are given as the source filed them. Calls follow the shape of the dose curve; as a rule, active = well fitted curve in the direction sought with a large enough effect; inconclusive = small, poorly fitted or top-dose-only effect, or another doubt; inactive = no such curve, though single readings can be large; an effect the other way counts as inactive or inconclusive.
# Key:
# [1] = Quantitative High-Throughput drug screen in 47 multiple myeloma cell lines against the NCATS MIPE library collection: KMS12BM_JCRB cell viability assay (AID 1918971); also: nearly all actives have a fitted effect of over 35% in size
# Outline: (§1)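 Myeloma cell lines, 500 cells per well, exposed to MIPE 4.0 library compounds for 48 h at 37C, 5% CO2. Viability from ATP by CellTiter-Glo luminescence; normalised to DMSO (100%) and media-only (0%) wells.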
# [2] = Quantitative High-Throughput drug screen in 47 multiple myeloma cell lines against the NCATS MIPE library collection: KMS20_JCRB cell viability assay (AID 1918973); also: nearly all actives have a fitted effect of over 45% in size
# Outline: (§2)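 qHTS of the MIPE 4.0 collection: 500 myeloma cells/well, 48 h drug exposure at 37C in 5% CO2, then CellTiter-Glo for 5 min at room temperature before luminescence reading.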
# [3] = Quantitative High-Throughput drug screen in 47 multiple myeloma cell lines against the NCATS MIPE library collection: KMS26_JCRB cell viability assay (AID 1918975); also: nearly all actives have a fitted effect of over 45% in size
# Outline: as §1
# [4] = Quantitative High-Throughput drug screen in 47 multiple myeloma cell lines against the NCATS MIPE library collection: MMM1_PLB cell viability assay (AID 1918976); also: nearly all actives have a fitted effect of over 35% in size
# Outline: (§3)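 Plated at 500 cells per well, myeloma lines received MIPE 4.0 compounds by pin tool. Following 48 h culture at 37 °C, CellTiter-Glo luminescence gave viability relative to DMSO and media-only controls.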
# [5] = Quantitative High-Throughput drug screen in 47 multiple myeloma cell lines against the NCATS MIPE library collection: MOLP8_DSMZ cell viability assay (AID 1918977); also: nearly all actives have a fitted effect of over 45% in size
# Outline: as §3
# [6] = Quantitative High-Throughput drug screen in 47 multiple myeloma cell lines against the NCATS MIPE library collection: NCIH929_DSMZ cell viability assay (AID 1918978); also: nearly all actives have a fitted effect of over 35% in size
# Outline: as §3
# [7] = Quantitative High-Throughput drug screen in 47 multiple myeloma cell lines against the NCATS MIPE library collection: MM1S_ATCC cell viability assay (AID 1918980); also: nearly all actives have a fitted effect of over 45% in size
# Outline: as §3
# [8] = Quantitative High-Throughput drug screen in 47 multiple myeloma cell lines against the NCATS MIPE library collection: OCIMY1_PLB cell viability assay (AID 1918979); also: nearly all actives have a fitted effect of over 35% in size
# Outline: as §3
# [9] = Quantitative High-Throughput drug screen in 47 multiple myeloma cell lines against the NCATS MIPE library collection: KMS12PE_JCRB cell viability assay (AID 1918972); also: nearly all actives have a fitted effect of over 30% in size
# Outline: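 We plated 500 myeloma cells per well, pinned in MIPE 4.0 compounds, and incubated for 48 hours at 37C. ATP was then quantified with CellTiter-Glo, with DMSO and media-only wells defining 100% and 0%.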
# [10] = Quantitative High-Throughput drug screen in 47 multiple myeloma cell lines against the NCATS MIPE library collection: KMS21BM_JCRB cell viability assay (AID 1918974); conditions: ATP luminescence, 48 h; viability: at 45.8 µM (top of the series)
# Outline: as §2
# Potency is read from the fitted curve at half-maximal effect.
smiles,measurement,setting,value
COc1ccc2nc3cc(Cl)ccc3c(Nc3cc(CN4CCCC4)c(O)c(CN4CCCC4)c3)c2n1,Potency,[1],11.8 µM (active)
same,Potency,[2],20.9 µM (active)
same,Potency,[3],16.6 µM (active)
same,Potency,[4],14.8 µM (active)
same,Potency,[5],16.6 µM (active)
same,Potency,[6],18.7 µM (active)
same,Potency,[7],20.9 µM (active)
C[C@H](CCC(=O)O)[C@H]1CC[C@H]2[C@H]3[C@@H](CC[C@]12C)[C@@]1(C)CC[C@@H](O)C[C@H]1C[C@@H]3O,Potency,[1],inactive
same,Potency,[2],inactive
same,Potency,[3],inactive
same,Potency,[4],1.66 µM (active)
same,Potency,[6],inactive
same,Potency,[8],inactive
same,Potency,[7],inactive
Cc1c(-c2cccc3c(CCCOc4cccc5ccccc45)c(C(=O)O)n(Cc4cccnc4)c23)c(COc2ccc(N3CCN([S+](=O)([O-])N(C)C)CC3)cc2)nn1C,Potency,[1],23.5 µM (active)
same,Potency,[9],inactive
same,Potency,[6],3.72 µM (active)
same,Potency,[8],inactive
same,Potency,[7],23.5 µM (active)
COc1ccnc(CS(=O)c2nc3ccc(OC(F)F)cc3[nH]2)c1OC (configuration not stated),Potency,[1],inactive
same,Potency,[2],inactive
same,Potency,[5],inactive
same,Potency,[6],18.7 µM (active)
same,Potency,[8],inactive
CN1CCc2c(n(Cc3ccc(C(=O)NO)cc3)c3ccccc23)C1,Potency,[1],18.7 µM (active)
same,Potency,[3],14.8 µM (active)
same,Potency,[4],14.8 µM (active)
same,Potency,[5],18.7 µM (active)
same,Potency,[6],16.6 µM (active)
Cc1cc(-c2ncc(CC(=O)Nc3ccc(-c4cnccn4)cn3)cc2C)ccn1,Potency,[1],6.62 µM (active)
same,Potency,[10],18.7 µM (active)
same,Potency,[4],16.6 µM (active)
same,Potency,[6],20.9 µM (active)
same,Potency,[8],inactive
CCc1cccc(CC)c1NC(=O)N1Cc2[nH]nc(NC(=O)c3ccc(N4CCN(C)CC4)cc3)c2C1,Potency,[1],18.7 µM (active)
same,Potency,[2],14.8 µM (active)
same,Potency,[4],inactive
same,Potency,[5],16.6 µM (active)
same,Potency,[6],16.6 µM (active)
CCNC(=O)[C@H]1O[C@@H](n2cnc3c(N)nc(NCCc4ccc(CCC(=O)O)cc4)nc32)[C@H](O)[C@H]1O,Potency,[1],3.32 µM (active)
same,Potency,[9],0.132 µM (active)
same,Potency,[6],0.332 µM (active)
same,Potency,[8],inactive
same,Potency,[7],0.332 µM (active)
CCNC(=O)CCCC=CC[C@@H]1[C@H](C=CC(O)CCc2ccccc2)[C@@H](O)C[C@@H]1O (some centres not stated),Potency,[1],7.43 µM (active)
same,Potency,[9],inactive
same,Potency,[6],inactive
same,Potency,[8],inactive
same,Potency,[7],5.9 µM (active)
CC[C@@H]([C@H](C)O)n1ncn(-c2ccc(N3CCN(c4ccc(OCC5CO[C@@](Cn6cncn6)(c6ccc(F)cc6F)C5)cc4)CC3)cc2)c1=O (some centres not stated),Potency,[1],16.6 µM (active)
same,Potency,[2],inactive
same,Potency,[4],16.6 µM (active)
same,Potency,[7],inactive
COc1c(C)cnc(Cn2cnc3c(Cl)nc(N)nc32)c1C,Potency,[1],0.187 µM (active)
same,Potency,[2],0.209 µM (active)
same,Potency,[3],0.209 µM (active)
same,Potency,[4],0.935 µM (active)
same,Potency,[5],0.0935 µM (active)
same,Potency,[6],0.187 µM (active)
same,Potency,[7],0.332 µM (active)
NC(N)=Nc1nc(CSCCC(N)=NS(N)(=O)=O)cs1,Potency,[1],inactive
same,Potency,[9],inactive
same,Potency,[6],8.33 µM (active)
same,Potency,[7],9.35 µM (active)
CCNC(=O)Nc1ccc(Oc2ncnc(N)c2C=NOC)cc1Cl,Potency,[1],14.8 µM (active)
same,Potency,[9],2.96 µM (active)
same,Potency,[6],inactive
same,Potency,[8],23.5 µM (active)
COc1ccc(-c2ccc3ncc4c(c3c2)n(-c2ccc(N3CCNCC3)c(C(F)(F)F)c2)c(=O)n4C)cn1,Potency,[1],0.332 µM (active)
same,Potency,[2],0.0066 µM (active)
same,Potency,[3],0.0083 µM (active)
same,Potency,[4],0.0074 µM (active)
C[C@@H](O[C@H]1OCCN(Cc2n[nH]c(=O)[nH]2)[C@@H]1c1ccc(F)cc1)c1cc(C(F)(F)F)cc(C(F)(F)F)c1,Potency,[1],18.7 µM (active)
same,Potency,[3],18.7 µM (active)
CCCCCCCCCCCCCC(=O)N[C@H](CO)[C@H](O)c1ccc([N+](=O)[O-])cc1,Potency,[1],23.5 µM (active)
same,Potency,[9],8.33 µM (active)
same,Potency,[6],23.5 µM (active)
same,Potency,[8],inactive
CCCCc1ccc(NS(=O)(=O)c2ccc(C)c(C(=O)N3CCN(c4cccc(C)c4C)CC3)c2)cc1,Potency,[1],20.9 µM (active)
same,Potency,[3],23.5 µM (active)
same,Potency,[4],18.7 µM (active)
Cc1cnc(Nc2cccc(CN3CCOCC3)c2)nc1Nc1cccc(S(=O)(=O)NC(C)(C)C)c1,Potency,[1],5.26 µM (active)
same,Potency,[3],18.7 µM (active)
same,Potency,[4],18.7 µM (active)
same,Potency,[5],2.96 µM (active)
same,Potency,[6],1.87 µM (active)
CN(C)S(=O)(=O)c1ccc2c(c1)C(=Cc1cc3c([nH]1)CCCC3)C(=O)N2,Potency,[1],8.33 µM (active)
same,Potency,[2],10.5 µM (active)
same,Potency,[3],2.35 µM (active)
same,Potency,[4],18.7 µM (active)
same,Potency,[6],18.7 µM (active)
same,Potency,[7],20.9 µM (active)
C[C@@]1(c2cc(-c3cncnc3)c(F)cc2F)CCSC(N)=N1,Potency,[1],inactive
same,Potency,[2],9.35 µM (active)
same,Potency,[3],inactive
same,Potency,[6],2.96 µM (active)
same,Potency,[8],inactive
